Experimental data as given in PubChem BioAssay (NCI).
Compounds without any hit were thinned out: in the full panel of roughly 83,000, 20% have a hit.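 Negative percent growth values reflect cell death: -40 means 40% of the cells present at the start died, and -100 means all died.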 A number with no mark means an inactive call. Active and inactive are the calls of the source. The calls were made as follows: active = growth percent below 10; inactive = the rest.

These compounds were tested on CAKI-1 renal (assay: NCI-60 one-dose screen, 48 h (100 = growth as untreated, 0 = no growth, -100 = all killed)). Conditions: 10 µM unless noted.

Q: With `O=C(Nc1cccc(F)c1)c1cc(=O)[nH]c2cc(Br)ccc12` as the compound, how does the growth read?
A: The growth was 33.8%.

Q: With `COC(=O)[C@]12CCC(C)(C)C[C@H]1C1=CC[C@@H]3[C@@]4(C)C/C(=C/c5cccnc5)C(=O)C(C)(C)[C@@H]4CC[C@@]3(C)[C@]1(C)CC2` as the compound, how does the growth read?
A: The growth was -15.4% [100 µM] (active).

Q: For `N#C/C(C(=O)c1ccccc1)=C1/C(=O)Nc2ccc(Br)cc21`, which growth is on record?
A: Its growth is 84%.

Q: For `COc1ccc(-c2cc(-c3ccc(Cl)cc3)nc(NCCCCNc3ccnc4cc(Cl)ccc34)n2)cc1`, which growth is on record?
A: The growth was 64.3%.

Q: With `CCCSc1nc(N)nc2nc[nH]c12` as the compound, how does the growth read?
A: Its growth is 128%.

Q: Which growth does the source give for `CCN(CC)c1ccc2cc(NC(=O)OCCNC(=O)CCNC(=O)[C@H](CC(C)C)NC(=O)C(C)(C)NC(=O)C(C)(C)NC(=O)[C@H](CC(C)C)NC(=O)CCNC(=O)C(C)(C)NC(=O)[C@H](CC(C)C)NC(=O)CCNC(=O)[C@@](C)(CC)NC(=O)[C@H](C)NC(=O)CCNC(=O)C(C)(C)NC(=O)[C@H](C)NC(=O)[C@@H]3CCCN3C(=O)[C@@](C)(CC)NC(=O)[C@H](Cc3ccccc3)NC(=O)C3CCCN3C(=O)C(C)(C)NC(=O)C3CCCN3C(=O)C(C)(C)NC(C)=O)c(=O)oc2c1` (stereo partly drawn) here?
A: The growth was -92.4% (active).

Q: Which growth does the source give for `C=C(C)[C@@H]1CC[C@]2(C(=O)N3CCN(C)CC3)CC[C@]3(C)[C@H](CC[C@@H]4[C@@]5(C)C/C(=C/c6ccncc6)[C@H](O)C(C)(C)[C@@H]5CC[C@]43C)[C@@H]12` here?
A: Its growth is 12.1% [100 µM].

Q: `CC[C@@](C)(NC(=O)[C@H](C)NC(=O)CCNC(=O)C(C)(C)NC(=O)[C@H](C)NC(=O)[C@@H]1CCCN1C(=O)[C@@](C)(CC)NC(=O)[C@H](Cc1ccccc1)NC(=O)C1CCCN1C(=O)C(C)(C)NC(=O)C1CCCN1C(=O)C(C)(C)NC(C)=O)C(=O)NCCC(=O)N[C@@H](CC(C)C)C(=O)NC(C)(C)C(=O)NCCC(=O)N[C@@H](CC(C)C)C(=O)NC(C)(C)C(=O)NC(C)(C)C(=O)N[C@@H](CC(C)C)C(=O)NCCC(=O)NCO` (stereo partly drawn) was tested. Which growth did it give?
A: The growth was -98.2% (active).

Q: `C#C[C@]1(O)CC[C@H]2[C@@H]3CC=C4c5nc(Nc6ncccn6)sc5CC[C@]4(C)[C@H]3CC[C@@]21C` was tested. Which growth did it give?
A: Its growth is 58.6%.

Q: Which growth does the source give for `CC(C)(C)c1cc(C(=O)N2CCC(C(=O)NCCN)CC2)cc(C(C)(C)C)c1` here?
A: Its growth is 80.7%.

Q: `CCOC(=O)/C(C#N)=C(\C)CCc1ccccc1` was tested. Which growth did it give?
A: The growth was 80.9%.

Q: For `COc1ccc2c3ccnc(C(F)(F)F)c3n(CCCCN)c2c1`, which growth is on record?
A: The growth was 29.6%.

Q: How did the growth turn out when `O=C(O)c1cccc(CN2CCN(c3cc4c(cc3F)c(=O)c(C(=O)O)cn4C3CC3)CC2)c1O` was run?
A: The growth was 88.7%.

Q: How did the growth turn out when `CCN(CC)c1ccc2cc(C(Nc3ccc(Br)c(C(F)(F)F)c3)c3nnnn3C(C)(C)C)c(=O)oc2c1` (stereo not drawn) was run?
A: The growth was 85%.

Q: How did the growth turn out when `O=C(NCCCNC(=O)OCc1ccc2c(Br)cc(Br)c(O)c2n1)OCc1ccc2c(Br)cc(Br)c(O)c2n1` was run?
A: The growth was -92% (active).

Q: `C[N+](C)(C)c1ncnc2[n-]cnc12` was tested. Which growth did it give?
A: Its growth is 58.8%.

Q: For `O=S(=O)(c1ccc(N/N=C\c2ccccc2Cl)cc1)c1ccc(N/N=C/c2ccccc2Cl)cc1`, which growth is on record?
A: The growth was 62.2%.

Q: With `CCCOc1ccc(-c2nc(-c3ccc(N)cc3)cs2)cc1` as the compound, how does the growth read?
A: Its growth is 79.3%.

Q: Which growth does the source give for `O=C(NCc1ccc(Cn2c(=O)sn(-c3ccccc3)c2=O)cc1)OCc1ccc2c(Br)cc(Br)c(O)c2n1` here?
A: The growth was -74.9% (active).

Q: How did the growth turn out when `N#CCCc1c[nH]c2ccccc12` was run?
A: The growth was 87.3%.

Q: `C=CCCCCCCCCC(=O)OC(C)C` was tested. Which growth did it give?
A: The growth was 107%.

Q: How did the growth turn out when `COc1cc2c(cc1OCCCCCOc1ccc(-n3c(C)nc4ccccc4c3=O)cc1)N=C[C@@H]1CCCN1C2=O` was run?
A: The growth was 4.3% (active).

Q: How did the growth turn out when `Cc1cccc(/C=C2\N=C(c3ccccc3)N(c3ccc(S(N)(=O)=O)cc3)C2=O)c1` was run?
A: The growth was 86.2%.

Q: For `Clc1ccc(/C=N/Nc2nc3ccccc3s2)c(Cl)c1`, which growth is on record?
A: Its growth is 82%.

Q: `CCOC(=O)COc1c(C)cc(SSc2cc(C)c(OCC(=O)OCC)c(C)c2)cc1C` was tested. Which growth did it give?
A: The growth was 106%.

Q: With `Nc1nc(Nc2ccccc2)c2ncn(Cc3cc4c(cc3Br)OCO4)c2n1` as the compound, how does the growth read?
A: Its growth is 18.2%.

Q: How did the growth turn out when `CCOC(=O)c1c[nH]n2c(=S)ncnc12` was run?
A: Its growth is 102%.

Q: `CC1(C)CC[C@]2(C(N)=O)CC[C@]3(C)C(=CC[C@@H]4[C@@]5(C)C/C(=C/c6cccnc6)C(=O)C(C)(C)[C@@H]5CC[C@]43C)[C@@H]2C1` was tested. Which growth did it give?
A: Its growth is -30.6% [100 µM] (active).
